Data on 5 molecules can be found in PubChem BioAssay AID1509 (The Scripps Research Institute Molecular Screening Center, 2009).

Hit rate of the full screen: of about 220,000 compounds, about 770 (0.35%) were called active. The entries come from a sample that favours actives as a whole. A number with no mark means an inactive call. Rule as the data show it: active = activation above about 11%; inactive = the rest.

The target in the experiment is Sphingosine 1-phosphate receptor 4 (Homo sapiens) (UniProt O95977). As to the kind of experiment: activators of human S1P4 receptor – cell-based, primary screen (AID 1509).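 Also: 0% = DMSO vehicle and 100% = reference agonist.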 As to conditions: S1P4-expressing cell line, agonist reporter assay; at 4.98 µM; stronger effect = higher value. (In general: A reporter such as luciferase makes a cellular process visible.)
Chain of Sphingosine 1-phosphate receptor 4 (Homo sapiens) (O95977 whole entry, looked up): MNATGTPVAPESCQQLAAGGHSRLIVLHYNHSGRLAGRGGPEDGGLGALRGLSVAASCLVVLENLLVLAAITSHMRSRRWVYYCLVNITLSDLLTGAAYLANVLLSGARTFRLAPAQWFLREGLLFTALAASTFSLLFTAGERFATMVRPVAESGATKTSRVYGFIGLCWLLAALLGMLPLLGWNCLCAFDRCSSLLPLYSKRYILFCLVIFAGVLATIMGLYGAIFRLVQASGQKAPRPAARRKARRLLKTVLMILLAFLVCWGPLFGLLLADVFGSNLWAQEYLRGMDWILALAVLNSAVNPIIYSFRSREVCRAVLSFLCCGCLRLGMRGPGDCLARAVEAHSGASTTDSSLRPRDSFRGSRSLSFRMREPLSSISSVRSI
For the molecule `CC(C)N(CC#CCC1(O)c2ccccc2-c2ccccc21)C(C)C`, the activation was 16.1% (active).
In the case of `Cc1cccc(-n2c(O)c(C=NC34CN5CN(CN(C5)C3)C4)c(=O)[nH]c2=O)c1`, the activation is -0.41%.
With `O=c1[nH]c(CN2CC=C(c3ccccc3)CC2)nc2scc(-c3cccs3)c12`, the activation was 0.84%.
As for `O=c1[nH]c(=O)n(-c2ccc(F)cc2)c(O)c1C=NCCN1CCCCC1`, the activation was 0.64%.
Regarding `NCC(O)c1ccc(O)cc1` (stereo not given), the activation was 1.71%.
